Bioassay records from PubChem BioAssay.
An excerpt weighted towards active compounds, which were near 4.8% of everything screened.
HIF activator: HIF pathway transcriptional activation; 0.32% of 300,000 active; U2OS HRE-luciferase reporter, luminescence; normalized: DMSO 0%, desferrioxamine 100%; activation, % at 7.5 µM (by protocol);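 active means mean activation of at least 10% of the iron chelator positive control signal, with at least half of replicates also reaching 10%; inconclusive means mean and replicate majority disagree about reaching 10%; inactive means mean and most replicates under 10%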
SUMO Mot1 rescue: inhibitors of SUMOylation pathway: yeast Mot1-301 growth rescue. 1% of 320,000 active. growth rescue, % at 18.8 µM. AID 2716. S. cerevisiae Mot1-301 growth rescue, ATP luminescence, 38.5C; percent above DMSO median, 100 means doubled;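 active means every valid replicate shows activation above 250% relative to neutral control wells; inactive means the rest, any valid replicate at or below 250%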;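 further: OY570 slx delta 5 strain wells were the positive control but not used for scaling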
ALR inh: blocks human ALR sulfhydryl oxidase activity; P55789; purified ALR, DTT oxidation, H2O2 HRP-luminol luminescence; inhibition, % (no concentration beside the values); 3.8% of 290,000 active; AID 485317;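 active means mean replicate inhibition above about 79%, with every replicate also reaching it, limit read from the data; inconclusive means only one of the two criteria met; inactive means mean below limit and not every replicate reaching it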
Target sequence (P55789 whole entry, looked up): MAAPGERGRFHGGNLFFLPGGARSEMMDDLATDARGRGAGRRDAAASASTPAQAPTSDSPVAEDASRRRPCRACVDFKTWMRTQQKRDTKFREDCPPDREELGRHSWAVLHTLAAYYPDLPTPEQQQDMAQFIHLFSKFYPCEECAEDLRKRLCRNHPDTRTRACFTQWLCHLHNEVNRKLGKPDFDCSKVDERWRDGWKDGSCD
AI-2 QS mod: modulates the Vibrio harveyi AI-2 quorum sensing system; 0.4% of 300,000 active; AID 2094; activity change, % at 7.5 µM; Vibrio harveyi JMH597 AI-2 luminescence/OD600 ratio, 9 h; active compounds read low; strain lacks LuxN and CqsS sensors; 0 = neutral-control median; in the data active means activity change below about -75%, passing the limit was not always enough; inconclusive means no clear call, values can overlap the other calls;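 further: luminescence divided by OD600 gain over 9 h not by final OD600 alone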
* marks the source's active call; other numbers are inactive results.

How did O=C(c1cccc(N2CCNC2=O)c1)N1CCCC(Nc2cccc(F)c2)C1 (stereo unspecified) do in these assays?
HIF activator: 1; SUMO Mot1 rescue: -18; ALR inh: 74; AI-2 QS mod: 3

How did Cc1ccc(-n2nc3c(c2NC(=O)C(C)(C)C)CS(=O)(=O)C3)cc1 do in these assays?
HIF activator: 0; SUMO Mot1 rescue: -10; ALR inh: -6; AI-2 QS mod: 17

How did CSc1ccc(-c2nc(CSCC(=O)NC3CC3)c(C)o2)cc1 do in these assays?
HIF activator: 0; SUMO Mot1 rescue: 19; ALR inh: 98*; AI-2 QS mod: 25

What do the screens show for `CC(=O)NS(=O)(=O)c1ccc(NC(=O)c2cc(-c3ccc(C)cc3)nc3ccccc23)cc1`?
HIF activator: 1; SUMO Mot1 rescue: 7; ALR inh: 98*; AI-2 QS mod: 17

What do the screens show for `Cc1cc(C(=O)N2CCCC(Nc3ccc(F)cc3)C2)c(C)o1` (stereo unspecified)?
HIF activator: 1; SUMO Mot1 rescue: -4; ALR inh: inconclusive; AI-2 QS mod: 2

Results for CN(NC1CC(=O)N(c2ccccc2)C1=O)c1ccccc1 (stereo unspecified) ?
SUMO Mot1 rescue: -16; ALR inh: 97*

What do the screens show for `O=c1[nH]n(-c2cccc3cccnc23)c(=O)c2ccccc12`?
HIF activator: 0; SUMO Mot1 rescue: 5; ALR inh: -8; AI-2 QS mod: 28

What do the screens show for `CC/C(=N\NS(=O)(=O)c1ccc(C)cc1)c1ccco1`?
HIF activator: 2; SUMO Mot1 rescue: 12; ALR inh: 98*; AI-2 QS mod: 17

How did CC1CCN(CC(=O)Nc2ccc(S(=O)(=O)N3CCCCC3)cc2)CC1 do in these assays?
HIF activator: -17; SUMO Mot1 rescue: 0; ALR inh: -16; AI-2 QS mod: -23

What do the screens show for `COc1cc(N2C(=O)C=CC2=O)c(OC)cc1Cl`?
HIF activator: 0; SUMO Mot1 rescue: 43; ALR inh: 3; AI-2 QS mod: -92*

What do the screens show for `CCOc1cc(/C=N\NC(=O)CC(=O)NCCc2ccccc2)ccc1O`?
HIF activator: 0; SUMO Mot1 rescue: -6; ALR inh: 99*; AI-2 QS mod: 12

Results for Cc1cc(S(=O)(=O)N2CCN(c3ccccc3F)CC2)ccc1-n1cnnn1 ?
HIF activator: 0; SUMO Mot1 rescue: -6; ALR inh: 0; AI-2 QS mod: 1

Results for CCCCc1ccc(NC(=O)CSc2nc(=O)n(CCN3CCOCC3)c3c2CCC3)cc1 ?
HIF activator: 0; SUMO Mot1 rescue: 201; ALR inh: 99*; AI-2 QS mod: -1

What do the screens show for `Cc1ccc(CNC(=O)c2ccc(N3CCC4(CC3)CC(c3ccccc3)=NO4)c(NC(=O)c3ccc(Cl)c([N+](=O)[O-])c3)c2)cc1`?
HIF activator: 0; SUMO Mot1 rescue: -11; ALR inh: -1; AI-2 QS mod: 8

What do the screens show for `CSc1nsc(SCC(=O)Nc2ccc3c(c2)OCCO3)n1`?
HIF activator: 5; SUMO Mot1 rescue: 97; ALR inh: 98*; AI-2 QS mod: 36

Results for OC(CN(c1ccccc1)c1ccccc1)Cn1cnc2ccccc21 (stereo unspecified) ?
HIF activator: 0; SUMO Mot1 rescue: 1; ALR inh: 99*; AI-2 QS mod: 26

What do the screens show for `OCc1ccc(N=Nc2ccccc2)cc1`?
HIF activator: 10*; SUMO Mot1 rescue: 14; ALR inh: -10; AI-2 QS mod: -6

Results for CCC(C)(C)c1ccc(OCCCC[n+]2ccccc2)c(C(C)(C)CC)c1 ?
HIF activator: 0; SUMO Mot1 rescue: 290*; ALR inh: -10; AI-2 QS mod: 27

How did NC(=O)C1CCN(CC(=O)Nc2ccccc2C(=O)NC2CC2)CC1 do in these assays?
SUMO Mot1 rescue: -10; ALR inh: -2

How did CN(C(=O)CC(NC(=O)c1ccccc1Cl)c1ccccc1)c1ccccc1 (stereo unspecified) do in these assays?
HIF activator: 0; SUMO Mot1 rescue: 1; ALR inh: -6; AI-2 QS mod: 12

Results for O=C(O)CN1C(=O)/C(=C/c2cccc(Cl)c2)Oc2ccccc21 ?
HIF activator: 0; SUMO Mot1 rescue: -22; ALR inh: 81*; AI-2 QS mod: -14

Results for O=C(N/N=C/c1ccc(-c2ccccc2Cl)o1)c1ccccc1 ?
HIF activator: 1; SUMO Mot1 rescue: -8; ALR inh: -2; AI-2 QS mod: 16

Results for CN(C(=O)CSc1cc(Cl)ccc1Cl)C1CCS(=O)(=O)C1 (stereo unspecified) ?
SUMO Mot1 rescue: -9; ALR inh: 0

Results for COc1ccc(C(=O)COC(=O)C(CCSC)NC(=O)COc2ccccc2)cc1 (stereo unspecified) ?
HIF activator: 0; SUMO Mot1 rescue: -13; ALR inh: 1; AI-2 QS mod: -5

How did CCn1c(SCC(=O)Nc2nccs2)nnc1-c1ccc(S(=O)(=O)N2CCCCCC2)cc1 do in these assays?
HIF activator: 0; SUMO Mot1 rescue: 57; AI-2 QS mod: 20

Results for CC(=O)Nc1cccc(-c2csc(N)n2)c1 ?
HIF activator: 0; SUMO Mot1 rescue: 134; ALR inh: 98*; AI-2 QS mod: 29

Results for COc1ccc(NC(=O)CCN2CCN(c3ccccc3F)CC2)c(OC)c1 ?
HIF activator: -1; SUMO Mot1 rescue: -6; ALR inh: -10; AI-2 QS mod: 13

How did Cc1ccc2cn[nH]c2c1N do in these assays?
HIF activator: 0; SUMO Mot1 rescue: -1; ALR inh: 85*; AI-2 QS mod: 2

Results for C/C(=N/NC(=O)c1ccncc1)c1ccc(NC(=O)c2ccccc2)cc1 ?
HIF activator: -2; SUMO Mot1 rescue: -1; ALR inh: -16; AI-2 QS mod: 4

Results for CCCCN(C(=O)c1ccc(S(=O)(=O)N2CCC(C)CC2)cc1)C1CCS(=O)(=O)C1 (stereo unspecified) ?
HIF activator: -13; SUMO Mot1 rescue: -13; ALR inh: -6; AI-2 QS mod: 20

How did CN(C)c1ccc(/C=C/C(=O)c2cccnc2)cc1 do in these assays?
HIF activator: 0; SUMO Mot1 rescue: 11; ALR inh: 99*; AI-2 QS mod: -64

Results for CCn1c(C)nc2cc(C(=O)NNC(=S)Nc3ccccc3OC)ccc21 ?
HIF activator: 2; SUMO Mot1 rescue: 6; ALR inh: 56; AI-2 QS mod: 38

What do the screens show for `O=C(NN=C(c1ccccc1)c1ccccn1)c1ccccc1`?
SUMO Mot1 rescue: 18; ALR inh: 0

Results for COc1cc(/C=N/NC(=O)c2cccc(NC(=O)c3ccccc3)c2)ccc1O ?
HIF activator: -1; SUMO Mot1 rescue: -2; ALR inh: 98*; AI-2 QS mod: 20

How did Cc1ccc(NC2CCCN(C(=O)CN3C(=O)c4ccccc4C3=O)C2)cc1C (stereo unspecified) do in these assays?
HIF activator: 1; SUMO Mot1 rescue: 7; ALR inh: 93*; AI-2 QS mod: -33

Results for CCOC(=O)c1c(C)[nH]c(C(=O)N/N=C/c2cc([N+](=O)[O-])ccc2O)c1C ?
HIF activator: -1; SUMO Mot1 rescue: -9; ALR inh: -5; AI-2 QS mod: 35

What do the screens show for `Cc1ccc(-n2c(SCC(=O)N3CC(=O)Nc4ccccc43)nc3ccccc3c2=O)cc1`?
HIF activator: 0; SUMO Mot1 rescue: -10; ALR inh: 98*; AI-2 QS mod: 25
